Assay outcomes (PubChem BioAssay)
Hits are enriched below; roughly 3.8% of the tested compounds scored in any of these assays.
NALP3 yeast inh – inhibitors of NALP3 inflammasome in yeast. Yeast reconstituted NLRP3/ASC/caspase-1, beta-gal luminescence, 24 h. inhibition, % at 10 µM. 0.39% of 330,000 active. AID 2825;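 active means inhibition of 50% or more; inactive means inhibition below 50%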;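 further: plate controls were induced DMSO wells for no effect and uninduced yeast grown without galactose for full effect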
TIM10 inh – growth inhibitors of TIM10 yeast strain | S. cerevisiae TIM10 strain growth, BacTiter-Glo luminescence, 24 h | inhibition, % at 10 µM | 1.4% of 330,000 active | AID 463195;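 active means inhibition of 40% or more at the single tested concentration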;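 further: wild-type TIM10 isogenic control strain grown at permissive 25 °C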
tim10-1 inh – inhibits growth of tim10-1 mutant yeast | 2.2% of 330,000 active | S. cerevisiae tim10-1 ts strain growth, BacTiter-Glo, 24 h | inhibition, % at 20 µM;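 active means inhibition of at least 40%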;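 further: mutant grown at 25 °C; 0% = DMSO wells with yeast and 100% = wells holding no yeast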
CR mimetic SO – lowers age-related superoxide in aged yeast cells | superoxide response (% of plate mean), % at 10 µM | S. cerevisiae aged cells, superoxide DHE fluorescence; hits give low values | 0.18% of 330,000 active | AID 2690;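 active means superoxide response under a set limit, about three screen SD below normal, cut at about 65% in these data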;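 further: yeast aged for seven days with compound at 30 °C before DHE staining; 100% = average MFI of all compound-treated wells on the plate with controls excluded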
tim23-1 inh – growth inhibitors of tim23-1 mutant yeast; S. cerevisiae tim23-1 growth, BacTiter-Glo luminescence, 24 h; inhibition, % at 20 µM; 1.3% of 330,000 active; AID 463212;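 active means growth inhibition of the mutant yeast at or above 50%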;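 further: temperature-sensitive mutant grown at 25 °C; plate controls were DMSO-treated mutant yeast for no effect and medium wells lacking yeast for full effect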
tim10-1 conf – confirmation of tim10-1 mutant yeast growth inhibitors. shares compounds with tim10-1 inh. S. cerevisiae tim10-1 ts strain growth, BacTiter-Glo, 24 h. inhibition, % at 20 µM. 56% of 7,400 active. AID 463213;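 active means inhibition of yeast growth at or above a set limit in either of two repeat tests at 20 µM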;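 further: tim10-1 mutant grown at permissive 25 °C to find synthetic lethal compounds; 0% = DMSO yeast wells and 100% = medium wells without yeast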
tim10 confirm – TIM10 yeast growth inhibition, confirmed; shares compounds with TIM10 inh; S. cerevisiae tim10 strain growth, BacTiter-Glo luminescence, 24 h; inhibition, % at 10 µM; 63% of 4,600 active;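 active means inhibition of yeast growth at or above a set limit in either of two replicates at 10 µM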;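 further: this counterscreen used the strain with wild-type TIM10; 0% = yeast with DMSO and 100% = medium wells lacking yeast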
tim23-1 conf – confirmation of tim23-1 mutant yeast growth inhibitors | shares compounds with tim23-1 inh | S. cerevisiae tim23-1 growth, BacTiter-Glo luminescence, 24 h | inhibition, % at 20 µM | 83% of 4,400 active;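 active means inhibition above about 39% in either of two replicate wells at 20 µM, limit read from the data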;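 further: temperature-sensitive tim23-1 mutant grown at 25 °C; 0% = DMSO wells with yeast and 100% = medium wells without yeast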
The depositor's hits bear a star; . = not tested or not shown.

SMILES	NALP3 yeast inh	TIM10 inh	tim10-1 inh	CR mimetic SO	tim23-1 inh	tim10-1 conf	tim10 confirm	others
C[C@]12CC[C@H](O)CC1=CCC1C2CC[C@@]2(C)C1CC[C@@H]2OCc1ccccc1 (stereo partly specified)	16	-13	-6	108	1	.	.
Cn1cccc1/C=C1/C(=O)NC(=S)N(Cc2ccc(F)cc2)C1=O	19	84*	-10	72	-5	.	86*
C[C@@H]1CC[C@@]2(NC1)O[C@H]1C[C@H]3[C@@H]4CC=C5C[C@@H](O)CC[C@]5(C)[C@H]4CC[C@]3(C)[C@H]1[C@@H]2C	-2	49*	51*	93	54*	27	51*	tim23-1 conf=68*
Cc1cc(OC(=O)CCNC(=O)OC(C)(C)C)c2c3c(c(=O)oc2c1)CCC3	-66	18	45*	117	35	39*	.
COCCCn1c(N)c(C(=O)OC(C)COC)c2nc3ccccc3nc21 (stereo unspecified)	3	4	-2	91	20	.	.
c1ccc(-c2[nH]c(-c3ccccc3)[n+](CC3CO3)c2-c2ccccc2)cc1 (stereo unspecified)	-17	48*	49*	85	55*	34*	-11	tim23-1 conf=50*
COC(=O)C1=C(c2ccccc2OCc2ccccc2)C[C@@H]2CC[C@H]1N2C(=O)NCc1ccc(Br)cc1	-1	2	16	91	24	.	.
CN1CCC(c2c[nH]c3ccccc23)C1 (stereo unspecified)	15	6	28	67	16	.	.
O=C(Nc1cccc(C(F)(F)F)c1)c1cccn(Cc2ccc3c(c2)OC(F)(F)O3)c1=O	4	44*	49*	119	11	28	35*
COCCCN=Cc1c(O)[nH]c(=S)[nH]c1=O	10	-4	-15	88	1	.	.
CCN(CC)C(=O)c1ccc(NC(=O)Nc2ccccc2F)cc1	5	42*	56*	93	66*	68*	40*	tim23-1 conf=64*
CCN1CCN(C(=O)Cc2c(C)n(C(=O)c3ccc(Cl)cc3)c3ccc(OC)cc23)CC1	5	-2	27	113	20	.	.
CN1C(=O)NC(=O)/C(=C/c2ccc([N+](=O)[O-])o2)C1=O	8	-1	9	92	10	.	.
Cc1ccc(N=C(/N=C(\N)N[N+](=O)[O-])Nc2ccc(C)cc2)cc1	8	-2	18	89	20	.	.
O=C1NC(=O)N(c2ccccc2)C(=O)/C1=C\c1ccc([N+](=O)[O-])s1	11	85*	66*	111	68*	76*	26	tim23-1 conf=76*
Nc1ccccc1Cl	6	2	-14	120	-8	.	.
CN(C)c1ccc(C=C(C#N)C#N)cc1	31	12	32	81	20	.	.
CC(C)Oc1cc(-n2c(=S)[nH]c3ccccc3c2=O)c(Cl)cc1Cl	12	45*	45*	106	53*	24	42*	tim23-1 conf=52*
N=C(N)c1c(O)n(C2CCCCC2)c(=O)n(C2CCCCC2)c1=O	0	15	54*	118	66*	33*	.	tim23-1 conf=52*
NC(=S)N/N=C/c1coc2ccccc2c1=O	-7	29	10	109	22	.	.
FC(F)(F)C1=NC(C(F)(F)F)=NP(N2CCOCC2)(N2CCOCC2)=N1	8	10	5	81	0	.	.
COc1ccc(OC)c(N2C(=O)NC(=O)/C(=C\c3ccc([N+](=O)[O-])s3)C2=O)c1	-15	84*	69*	102	52*	73*	40*	tim23-1 conf=72*
O=c1c2ccccc2nc(/C=C/c2ccc(F)cc2)n1-c1ccccn1	6	13	7	97	12	.	.
Cc1cc(OC(=O)CCCNC(=O)OC(C)(C)C)c2c3c(c(=O)oc2c1)CCC3	-15	29	22	92	4	.	.
Cc1[nH]n(-c2ccccc2)c(=O)c1C(c1ccc([N+](=O)[O-])cc1)c1c(C)[nH]n(-c2ccccc2)c1=O	-3	46*	56*	123	45	44*	33*
SMILES	NALP3 yeast inh	TIM10 inh	tim10-1 inh	CR mimetic SO	tim23-1 inh	tim10-1 conf	tim10 confirm	others
CN1C(=O)NC(=O)/C(=C/c2ccc([N+](=O)[O-])s2)C1=O	11	90*	74*	93	71*	67*	44*	tim23-1 conf=80*
CCOP(=O)(OCC)/C(C#N)=C/c1ccc(Br)cc1	19	51*	45*	102	69*	39*	52*	tim23-1 conf=56*
CC(NC(=O)Cc1cccc2ccccc12)C(=O)N1CCC(=O)CC1 (stereo unspecified)	8	-3	-7	109	4	.	.
COCCCn1c(N)c(C(=O)Nc2ccccc2)c2nc3ccccc3nc21	7	17	48*	115	40	27	.
CC(C)C(=O)c1cn(Cc2ccc(C#N)cc2)c2ccccc12	-17	41*	25	101	18	.	8
O=C(c1ccc2c(c1)ncn2-c1ccc(F)cc1F)N1CCC2(CC1)OCCO2	12	-4	11	169	17	.	.
Cc1ccc(Cn2cc(C=O)c(-c3ccc(F)cc3)n2)cc1	24	20	29	67	49	.	.
O=C1NC(=O)C2(Cc3cc([N+](=O)[O-])ccc3N3CCN(C(=O)c4ccccc4)CC32)C(=O)N1 (stereo unspecified)	11	3	8	99	14	.	.
Cc1ccc(OC(F)F)c(N2C(=O)C3C4CCC(O4)C3C2=O)c1 (stereo unspecified)	6	0	1	113	-4	.	.
COc1ccc2c3c1OC1[C@H](O)CCC4[C@@H](C2)N(C)CC[C@]314 (stereo partly specified)	12	3	10	98	7	.	.
O=C(CSC1c2ccccc2-c2ccccc21)N/N=C/c1ccccc1O	24	47*	29	88	52*	.	58*	tim23-1 conf=58*
Cc1cccc(-n2c(/C=C/c3ccc([N+](=O)[O-])o3)nc3ccccc3c2=O)c1	23	47*	57*	86	27	51*	-1
Cc1ccc2c(c1)N(C(=O)CCC(=O)N1CCC3(CC1)OCCO3)CC(C)O2 (stereo unspecified)	11	-1	20	106	4	.	.
COc1ccc(C(CNC(=O)c2ccc3c(c2)CCC3)N(C)C)cc1 (stereo unspecified)	22	-12	9	101	5	.	.
